From PubChem BioAssay AID2428 (Vanderbilt High Throughput Screening Facility, 2010)
Results with a measured potency or affinity are listed apart. Calls of active or inactive are those of the source.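 The calls were made as follows: active = compound whose fitted concentration response curve has an R squared above 0.5; inactive = the rest.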

Biological target: Muscarinic acetylcholine receptor M3 (Homo sapiens) (UniProt P20309)
Assay: potentiation of ACh response at M3 – cell-based, CHO-K1 hM3, Fluo-4 calcium, ACh EC20, selectivity assay for M1 PAM project, dose response (AID 2428)
Details: series mostly up to 30 µM

Muscarinic acetylcholine receptor M3 (Homo sapiens), sequence (P20309 whole entry, looked up): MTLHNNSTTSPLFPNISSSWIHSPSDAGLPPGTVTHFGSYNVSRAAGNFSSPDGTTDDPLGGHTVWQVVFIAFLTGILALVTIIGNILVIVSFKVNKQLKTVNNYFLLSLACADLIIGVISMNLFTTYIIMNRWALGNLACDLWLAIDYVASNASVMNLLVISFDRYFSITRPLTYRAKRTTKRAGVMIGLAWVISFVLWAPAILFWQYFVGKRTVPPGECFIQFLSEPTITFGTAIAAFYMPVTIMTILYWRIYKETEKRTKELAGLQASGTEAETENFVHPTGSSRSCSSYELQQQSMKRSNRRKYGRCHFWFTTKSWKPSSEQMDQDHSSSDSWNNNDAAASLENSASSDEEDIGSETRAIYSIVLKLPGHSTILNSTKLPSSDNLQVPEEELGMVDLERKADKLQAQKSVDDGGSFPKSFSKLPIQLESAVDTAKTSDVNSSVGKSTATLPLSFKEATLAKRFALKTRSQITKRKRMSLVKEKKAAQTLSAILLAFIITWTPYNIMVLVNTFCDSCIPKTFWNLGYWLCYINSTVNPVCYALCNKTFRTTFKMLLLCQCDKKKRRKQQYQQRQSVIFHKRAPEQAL

outcome, inactive:
Cn1cc(-c2cc(F)c(CN3C(=O)C(=O)c4ccccc43)c(F)c2)cn1
Cc1cc(NC(=O)CS(=O)(=O)c2cn(Cc3cccc(-c4ccn(C)n4)c3)c3ccccc23)no1
Cc1cc(NC(=O)CS(=O)(=O)c2cn(Cc3cccc(Cl)c3)c3ccccc23)no1
Cc1cc(NC(=O)CS(=O)(=O)c2cn(Cc3cc(Br)ccc3F)c3ccccc23)no1
Cc1cc(NC(=O)CS(=O)(=O)c2cn(Cc3ccccc3Cl)c3ccccc23)no1
Cc1cc(NC(=O)CS(=O)(=O)c2cn(Cc3cccc(F)c3)c3ccccc23)no1
Cn1cc(-c2ccc(CN3C(=O)C(=O)c4ccccc43)c(F)c2)cn1
O=C1C(=O)N(Cc2ccc(Oc3ccccc3)cc2)c2ccc(OC(F)(F)F)cc21
